Bioassay records deposited in PubChem BioAssay by National Center for Advancing Translational Sciences (NCATS).
Only some compounds are listed: those with a hit (about 7.8% of all), similar ones and a draw of the others.
Lassa entry inh – Lassa virus entry inhibition; Lassa virus pseudotype entry inhibition, cell reporter; Potency, µM (titrated, usually from 37.9 µM), usual class: inhibitors; 300,000 compounds, 1.2% hits; AID 540256; calls by dose curve; tested in HEK293 cells; note: nearly all actives have a fitted effect of over 50% in size
VACV mCherry inh – inhibitors of vaccinia virus infection (mCherry reporter signal). Vaccinia virus mCherry reporter infection, fluorescence. Potency, µM (titrated, usually from 36.5 µM), hits mostly inhibitors. 310,000 compounds, 0.63% hits. AID 720579; calls by dose curve; tested in A549 cells; note: nearly all actives have a fitted effect of over 35% in size
Marburg entry inh – Marburg virus entry inhibition | Marburg virus pseudotyped entry inhibition, cell reporter | Potency, µM (series often up to 37.8 µM), most hits filed as inhibitors | 300,000 compounds, 1.8% hits; calls by dose curve; tested in HEK293 cells
HCMV antiviral – inhibitors of human cytomegalovirus. HFF cells, HCMV-luciferase reporter, 72 h; hits give low values. activity change, negative = inhibition, % at 57.5 µM. 410,000 compounds, 4.5% hits; in the data active = activity change below about -60%; inconclusive = no clear call, values can overlap the other calls; inactive = above about -39%
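Two-dose cell screen: HFF monolayers treated with compounds and infected with luciferase-expressing HCMV at 1 PFU/cell, 72 h at 37C, then lysed for luciferase measurement.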
HCV inh – inhibitors of hepatitis C virus infection; Potency, µM (highest dose often 41.8 µM), actives largely listed as inhibitors; Huh7.5.1 HCVcc-Cre infection, luciferase reporter, 44 h; 340,000 compounds, 3.4% hits; active = well fitted inhibition curve with a large enough effect; inconclusive = small, poorly fitted or top-dose-only effect, or another doubt; inactive = no such curve, though single readings can be large or run the other way
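Reporter virus HCVcc-Cre (~0.5 moi) infects cells exposed to compound; seeding density 1,000 cells/well with 4 h settling beforehand. Luminescence, 15 sec read, taken 44 h post-infection following a 15 min RT substrate incubation.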
Vaccinia Venus – inhibitors of vaccinia virus (Venus reporter). Vaccinia virus Venus reporter expression, fluorescence. Potency, µM (top dose mostly 36.5 µM), most hits filed as inhibitors. 330,000 compounds, 0.46% hits; calls by dose curve; tested in A549 cells; note: nearly all actives have a fitted effect of over 30% in size
A number is an active result.

How did COC(=O)C1=C(C)N(Cc2ccccc2)C(=O)NC1c1ccco1 (stereo not given) do in these assays?
Marburg entry inh: inactive

What do the screens show for `CCCOc1ccccc1C(=O)Nc1ccc(S(=O)(=O)N2CCN(C)CC2)cc1`?
HCMV antiviral: inactive; HCV inh: 22µM

Results for O=S1(=O)CCOC[C@H](c2ccccc2)N1Cc1cccc(Cl)c1 ?
VACV mCherry inh: inactive; HCMV antiviral: -80; HCV inh: inactive; Vaccinia Venus: inactive

How did CCC(C)NC(=O)Cn1ncc2c([nH]c3ccc(C)cc32)c1=O (stereo not given) do in these assays?
Lassa entry inh: inconclusive; VACV mCherry inh: inactive; HCMV antiviral: inactive; Vaccinia Venus: inactive

How did CC(=O)/C(=N\Nc1ccccc1Cl)Sc1nnc(-c2ccccc2)n1-c1ccccc1 do in these assays?
Lassa entry inh: inactive; VACV mCherry inh: inactive; Marburg entry inh: inactive; HCMV antiviral: -61; HCV inh: inconclusive; Vaccinia Venus: inactive

What do the screens show for `COc1ccc(C2NC(=O)N(C)C3=C2C(=O)N(c2ccc(Br)cc2)C3)cc1` (stereo not given)?
Lassa entry inh: inactive; VACV mCherry inh: inactive; HCMV antiviral: inactive; Vaccinia Venus: inactive

How did CCN(Cc1ccccc1)S(=O)(=O)c1cc(C(=O)OC)n(C)c1 do in these assays?
HCMV antiviral: inactive; HCV inh: inactive

How did COc1cccc(-c2cc3nc(C)cc(N4CCN(C(=O)c5ccoc5)CC4)n3n2)c1 do in these assays?
VACV mCherry inh: inactive; HCMV antiviral: inactive; Vaccinia Venus: inactive

Results for O=C(Cc1csc(Nc2nc(=S)[nH]c3ccccc23)n1)NCc1ccccc1Cl ?
Lassa entry inh: inconclusive; Marburg entry inh: inconclusive; HCMV antiviral: inactive; HCV inh: 11.2µM

What do the screens show for `Cc1ccc(-n2nnnc2SCC(=O)Nc2cccc(NC(=O)c3ccco3)c2)cc1C`?
Lassa entry inh: inactive; VACV mCherry inh: inactive; Marburg entry inh: inconclusive; HCMV antiviral: inconclusive; HCV inh: 7.9µM; Vaccinia Venus: inactive

What do the screens show for `Cc1ccccc1C(=O)N1CCC(C(=O)Nc2ccc(C)c(S(=O)(=O)N3CCCCC3)c2)CC1`?
HCMV antiviral: inactive; HCV inh: 10µM

How did Cc1nnc(SCc2cccc([N+](=O)[O-])c2)[nH]c1=O do in these assays?
Lassa entry inh: inactive; VACV mCherry inh: inactive; Marburg entry inh: inactive; HCMV antiviral: -81.5; HCV inh: inactive; Vaccinia Venus: inactive

Results for Cc1ccc(-c2csc(N/N=C/c3ccco3)n2)c(C)c1 ?
Lassa entry inh: 3.3µM; VACV mCherry inh: inactive; Marburg entry inh: 1.8µM; HCMV antiviral: inconclusive; HCV inh: inconclusive; Vaccinia Venus: inactive

Results for C=CCc1cccc(CNc2c(C)n(C)n(-c3ccccc3)c2=O)c1O ?
Lassa entry inh: inactive; Marburg entry inh: inactive; HCMV antiviral: inactive; HCV inh: 32µM

Results for Cc1ccc2nc(/C(C#N)=C\c3ccc(Oc4ccc([N+](=O)[O-])cn4)cc3)[nH]c2c1 ?
Lassa entry inh: inactive; VACV mCherry inh: inactive; Marburg entry inh: inactive; HCMV antiviral: inactive; HCV inh: inconclusive; Vaccinia Venus: inactive

What do the screens show for `CSc1ccc2cc(CNCc3ccccc3F)c(N3CCCC(CO)C3)nc2c1` (stereo not given)?
VACV mCherry inh: inactive; Vaccinia Venus: inactive

What do the screens show for `Cc1ccc(C(=O)Nc2cccc(-c3nc(CNC(=O)c4cccc(C)c4C)c(C)o3)c2)s1`?
VACV mCherry inh: inconclusive; Vaccinia Venus: inactive

What do the screens show for `COc1ccccc1CNS(=O)(=O)c1ccc(S(=O)(=O)NC2CC2)cc1`?
Lassa entry inh: inactive; VACV mCherry inh: inactive; Marburg entry inh: inactive; HCMV antiviral: inconclusive; HCV inh: inactive; Vaccinia Venus: inactive

How did CCOc1ccccc1NC(=O)CC(c1ccc(F)cc1)N1Cc2ccccc2C1=O (stereo not given) do in these assays?
Lassa entry inh: inactive; VACV mCherry inh: inactive; HCMV antiviral: inactive; Vaccinia Venus: inactive

Results for CCCC(=O)N1CCN(c2nc3ccc(Cl)cc3s2)CC1 ?
HCMV antiviral: inactive; HCV inh: 11.2µM

How did O=C(c1ccc(COc2ccc(Cl)cc2)o1)N1N=C(C(F)F)CC1(O)C(F)F (stereo not given) do in these assays?
Lassa entry inh: inactive; VACV mCherry inh: inactive; Marburg entry inh: inactive; HCMV antiviral: -70; HCV inh: inconclusive; Vaccinia Venus: inconclusive

Results for O=C(N/N=C/c1cc(Br)cc(Br)c1O)c1ccncc1 ?
Lassa entry inh: inconclusive; VACV mCherry inh: 7.94µM; Marburg entry inh: inconclusive; HCMV antiviral: inactive; HCV inh: inconclusive; Vaccinia Venus: inconclusive

Results for COc1ccc(N2CCN(c3ncnc4c3cnn4-c3ccc(F)cc3)CC2)cc1 ?
Lassa entry inh: inconclusive; VACV mCherry inh: inactive; HCMV antiviral: inactive; Vaccinia Venus: inactive

Results for CC(C)C(=O)N1CCN(c2nc(-c3ccc(Cl)cc3)cs2)CC1 ?
HCMV antiviral: -70; HCV inh: inconclusive

How did O=C(CCCN1C(=O)/C(=C\c2cccs2)SC1=S)NNC(=O)c1ccncc1 do in these assays?
Lassa entry inh: inconclusive; VACV mCherry inh: inactive; Marburg entry inh: inactive; HCMV antiviral: -61; HCV inh: inactive; Vaccinia Venus: inactive

Results for Fc1ccc(N2CCN(Cc3ccc4c(c3)CN(Cc3cccn3-c3ncccn3)CCO4)CC2)cc1 ?
VACV mCherry inh: inactive; Vaccinia Venus: inactive

What do the screens show for `Cc1ccc(SCC(=O)Nc2ccccc2C(=O)N2CCOCC2)cc1`?
Lassa entry inh: inactive; VACV mCherry inh: inactive; Marburg entry inh: inconclusive; HCMV antiviral: -71; HCV inh: inactive; Vaccinia Venus: inactive

Results for Cc1cc(=O)n(CC(=O)NCCC(C)C)c2c1c(C)nn2C ?
Lassa entry inh: inconclusive; VACV mCherry inh: inactive; HCMV antiviral: inactive; Vaccinia Venus: inactive

How did CCC1CCCCN1CCCNC(=O)c1ccc2c(c1)N(Cc1ccc(Cl)cc1)C(=O)c1ccccc1S2(=O)=O (stereo not given) do in these assays?
Lassa entry inh: inconclusive; VACV mCherry inh: inactive; Marburg entry inh: inconclusive; HCMV antiviral: -106; Vaccinia Venus: inactive

What do the screens show for `O=C(O)CCCCCN1C(=O)CSC1=S`?
Lassa entry inh: inconclusive; Marburg entry inh: inconclusive; HCMV antiviral: -81; HCV inh: inactive; Vaccinia Venus: inactive

How did CNc1ccc(C=O)cc1I do in these assays?
VACV mCherry inh: inactive; Vaccinia Venus: inactive
